Compound activity as filed in PubChem.
Most compounds without a hit are left out; they make up all but 3.8% or so of the library.
HepG2 tox – counter-screen for TGF-b inhibitors: cytotoxicity in HepG2 cells. HepG2 CAGA-GFP viability, ATP luminescence, 18 h. actives 0.76% (n = 410,000). Potency, µM (series often up to 46.1 µM), most hits filed as cytotoxic
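HepG2 CAGA-GFP cells (1000/well, DMEM with 1% FBS) received compound, then TGF-beta at 500 pg/mL final, and were incubated 18 hours at 37 degrees C. Viability was read by CellTiter-Glo luminescence. Media-only wells were set as complete cell-killing and DMSO as no toxicity.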
TGFb SMAD3 inh – TGF-b pathway inhibition; HepG2 CAGA-GFP TGF-b/SMAD3 reporter, GFP fluorescence, 18 h; TGF-beta stimulated, 500 pg/mL final; Potency, µM (doses to about 46.1 µM), hits mostly inhibitors; actives 1.2% (n = 410,000); AID 588855; also: nearly all actives have a fitted effect of over 65% in size
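GFP signal (ex488/em500-530) from TGF-beta-stimulated HEPG2 CAGA-GFP cells, 500 pg/mL final, 18 h at 37 degrees C in DMEM plus 1% FBS, normalized to unstimulated and DMSO-stimulated controls.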
Nrf2 block – inhibitors of Nrf2 signaling; A549 ARE-Fluc reporter, luciferase luminescence, 18-24 h; Potency, µM (doses to about 46 µM), actives largely listed as inhibitors; actives 2.1% (n = 360,000); AID 504444; also: nearly all actives have a fitted effect of over 60% in size
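A549 ARE_Fluc cells, 5000/well, 5% FBS OPTI-MEM; compounds in dose-response, 18-24 h at 37 °C/5% CO2; CellTiter-Fluor viability read (Ex 405/Em 525), then BugLite luciferase luminescence = Nrf2 activity.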
S2 tox – reduces viability in counter-screen for ATXN expression inhibitors; Potency, µM (doses to about 56.7 µM), actives largely listed as cytotoxic; actives 0.49% (n = 400,000); S2 cells (HEK-293 line with an ATXN2-luciferase reporter) viability, CellTiter-Fluor protease fluorescence, 24 h; AID 651635; also: nearly all actives have a fitted effect of over 40% in size
A549 tox-1 – kills or reduces viability of A549 cells in Nrf2 counter-screen; A549 ARE-Fluc cells, CellTiter-Fluor viability, 18-24 h; actives 0.16% (n = 390,000); Potency, µM (highest dose often 46 µM), actives largely listed as inhibitors
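A549 ARE-Fluc cells in 5% FBS OPTI-MEM, 5000 cells/well, rested 2 h then exposed to compounds in concentration-response for 18-24 h at 37 °C. Viability by CellTiter-Fluor fluorescence (Ex 405/Em 525) after 30 min; luciferase luminescence (BugLite, 15 min, RT) read afterwards.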
ATXN2 expr inh – reduces ATXN2 reporter expression in HEK-293 cells | HEK-293 ATXN2-luciferase reporter, luminescence, 24 h | Potency, µM (titrated, usually from 57 µM), most hits filed as inhibitors | actives 0.72% (n = 360,000); also: nearly all actives have a fitted effect of over 55% in size
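qHTS (up to 57 uM final) was run with 24 h compound exposure of reporter cells at 37 °C. Each well was multiplexed: SteadyGlo luminescence measured ATXN2-luciferase expression after a fluorogenic Gly-Phe-AFC viability readout (25 uM final).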
FLuc enzyme inh – blocks purified firefly luciferase in Nrf2 counterscreen; shares compounds with Nrf2 block; purified firefly luciferase, luminescence inhibition; Potency, µM (series often up to 57.5 µM), actives largely listed as inhibitors; actives 4% (n = 1,400); also: nearly all actives have a fitted effect of over 65% in size
Target sequence (P08659 whole entry, looked up): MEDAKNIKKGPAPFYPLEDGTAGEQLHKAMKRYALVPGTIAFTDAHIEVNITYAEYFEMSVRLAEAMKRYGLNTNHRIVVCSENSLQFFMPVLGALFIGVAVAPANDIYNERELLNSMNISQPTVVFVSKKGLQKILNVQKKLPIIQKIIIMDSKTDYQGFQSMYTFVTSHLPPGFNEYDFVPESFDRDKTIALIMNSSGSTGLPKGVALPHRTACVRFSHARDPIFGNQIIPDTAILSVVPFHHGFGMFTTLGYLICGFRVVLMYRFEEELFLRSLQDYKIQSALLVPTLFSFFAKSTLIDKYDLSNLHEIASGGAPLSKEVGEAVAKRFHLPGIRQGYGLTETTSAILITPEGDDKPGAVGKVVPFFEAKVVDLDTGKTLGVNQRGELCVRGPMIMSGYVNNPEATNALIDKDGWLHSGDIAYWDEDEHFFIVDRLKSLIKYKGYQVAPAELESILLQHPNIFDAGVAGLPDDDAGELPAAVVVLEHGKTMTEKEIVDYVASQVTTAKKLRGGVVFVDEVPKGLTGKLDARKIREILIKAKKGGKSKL
A549 tox-2 – toxic to A549 ARE-Fluc cells in Nrf2 counterscreen | shares compounds with Nrf2 block | A549 ARE-Fluc cells, cytotoxicity counterscreen | Potency, µM (doses to about 46.1 µM), actives largely listed as inhibitors | actives 2% (n = 1,400);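 also: cells exposed to compounds for 18 to 24 hours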
ARE-Fluc inh – reduces Nrf2 ARE reporter signal in A549 cells | actives 74% (n = 1,400) | Potency, µM (top dose mostly 46.1 µM), actives largely listed as inhibitors | A549 ARE-firefly luciferase reporter, luminescence | AID 720524 | shares compounds with Nrf2 block; also: nearly all actives have a fitted effect of over 65% in size
Numbers stand for hits; - = inactive; ? = inconclusive; . = no result given; [ ] = remark or other dose. Calls follow the shape of the dose curve; as a rule, active = well fitted curve in the direction sought with a large enough effect; inconclusive = small, poorly fitted or top-dose-only effect, or another doubt; inactive = no such curve, though single readings can be large; an effect the other way counts as inactive or inconclusive.

SMILES	HepG2 tox	TGFb SMAD3 inh	Nrf2 block	S2 tox	A549 tox-1	ATXN2 expr inh	FLuc enzyme inh	A549 tox-2	ARE-Fluc inh
CC(=O)c1ccc(OCCCC(=O)Nc2ccc(Cl)c(S(=O)(=O)N3CCOCC3)c2)cc1	-	?	5.2µM	-	-	.	-	-	7.3µM
COc1ccc(CNC(=O)c2ccccc2C(=O)O)cc1	-	-	-	-	-	-	.	.	.
CC(C)NC(=O)C1CCN(C(=O)c2cc3sccc3n2Cc2ccc(Cl)cc2)CC1	-	?	5.8µM	?	-	?	-	?	4.11µM
O=C(Nc1ccc(S(=O)(=O)N2CCCC2)cc1)c1ccc(CN2CCc3ccccc3C2)cc1	-	?	1.5µM	?	-	?	-	-	1.6µM
Cn1c(=O)n(C)c2cc(N3CCOCC3)c(NS(=O)(=O)c3ccc(Br)cc3)cc21	-	-	-	-	-	-	.	.	.
CCCn1cnnc1CNC(=O)C1CCC(=O)N(CCCc2ccccc2)C1 (stereo not given)	-	-	-	-	-	-	.	.	.
CSCCC(NC(=O)CCC(=O)OCC(=O)[C@@]1(O)CCC2[C@@H]3CCC4=CC(=O)C=C[C@]4(C)C3[C@@H](O)C[C@@]21C)C(=O)O (stereo not given in full)	-	-	0.206µM	-	-	-	-	-	0.058µM
COc1ccc(C(NC(C)=O)c2cc(Cl)c3cccnc3c2O)cc1OC (stereo not given)	-	?	?	?	-	?	.	.	.
COC(=O)CSc1ncnc2c1sc1nc3c(cc12)COC(C)(C)C3	-	-	2.9µM	-	-	?	?	-	7.3µM
Cc1cc(C(=O)NC2CCCc3c2cnn3-c2cccc(C)c2C)n(C)n1 (stereo not given)	-	-	0.21µM	-	-	-	-	?	0.021µM
COc1ccc(S(=O)(=O)N2CCN(C(=O)C3CCC3)CC2)cc1	-	-	-	-	-	-	.	.	.
Nc1nnnn1/N=C/C=C/c1ccccc1	-	-	-	-	-	-	.	.	.
Cc1ccc(S(=O)(=O)NC2=C(N3CCN(c4ccccc4F)CC3)C(=O)c3ccccc3C2=O)cc1	-	-	-	?	-	-	.	.	.
Cc1cccc(NC2=NC(C)(C)N=C(N)N2)c1	-	-	5.2µM	-	-	-[11.3 µM]	-	-	4.6µM
COc1ccc(C2=Nc3ccccc3C2(O)CCN2C(=O)c3ccccc3C2=O)cc1 (stereo not given)	-	-	-	-	-	-	.	.	.
Cc1ccc(-c2csc(NC(=O)CCNC(=O)c3ccco3)n2)cc1	-	-	?	-	-	-	.	.	.
N#Cc1cccc(NC(=O)CNc2cccc(S(=O)(=O)N3CCCC3)c2)c1	-	-	7.3µM	?	?	?	-	-	?
Nc1nc(Cl)nc2c1ncn2[C@H]1C[C@H](O)[C@@H](CO)O1	-	?	0.013µM	-	-	?	-	-	5.8µM
Cc1cc(C(=O)N(Cc2cc3cc4c(cc3nc2N2CCOCC2)CCC4)CC2CCCO2)c(=O)[nH]c1C (stereo not given)	.	.	.	-	.	.	.	.	.
Cc1ccc(N(CC(=O)NC2CCCC2)C(=O)CCC(=O)Nc2nc(C)cs2)cc1	-	-	-	-	-	-	.	.	.
CC(=O)c1c(C)[nH]c(C(=O)OCC(=O)Nc2ccc(Cl)c(S(=O)(=O)N(C)C)c2)c1C	-	?	9.2µM	13µM	-	.	-	-	9.2µM
COc1ccccc1C(=O)NC(=S)Nc1ccc(Cc2ccncc2)cc1	-	?	5.8µM	?	-	.	-	-	21µM
COCCN=C1N[C@@H](c2cccc(C(F)(F)F)c2)C(C(=O)OC)=C(C)N1Cc1ccccc1	-	-	-	?	-	?	.	.	.
Cc1cnc(C)c(Nc2nc(C(N)c3ccccc3)cs2)n1 (stereo not given)	-	-	.	-	.	-	.	.	.
O=C(O)c1ccc(C=NNC(=O)c2cccc3ccccc23)cc1	-	-	-	-	-	-	.	.	.
SMILES	HepG2 tox	TGFb SMAD3 inh	Nrf2 block	S2 tox	A549 tox-1	ATXN2 expr inh	FLuc enzyme inh	A549 tox-2	ARE-Fluc inh
O=C(Cn1cc(SCc2cccc(C(F)(F)F)c2)c2ccccc21)N1CCCCCC1	-	?	?	.	-	.	.	.	.
c1ccc(-c2nnsc2-c2ccccc2)cc1	-	-	-	-	-	-	.	.	.
COc1cc(NC(=O)c2ccc(-c3nc(CSc4ccccc4)c(C)o3)cc2)cc(OC)c1	-	?	7.3µM	.	-	.	-	-	7.3µM
Cc1cc(C)c(NS(=O)(=O)c2cccc3cccnc23)c(C)c1	-	-	-	-	-	-[11.3 µM]	.	.	.
O=C(c1ccc(F)cc1)N1CCC(C(=O)N2CCN(c3ncccn3)CC2)CC1	-	-	-	-	-	-	.	.	.
COc1cccc(CCNc2ncnc3c2nnn3C)c1	-	?	.	.	-	.	.	.	.
COc1ccc(CNc2nc3c(c(=O)n(Cc4ccc(Cl)cc4)c(=O)n3C)n2C)cc1	-	-	9.2µM	?	?	-	-	-	13µM
Cc1c(C)n(Cc2ccc(F)cc2)c2ccc(C(=O)Nc3ccc(Cl)cc3)cc12	-	-	-	.	-	.	.	.	.
O=C(NCc1ccncc1)c1nc(-c2ccc(C(F)(F)F)cc2)no1	-	-	?	-	?	.	.	.	.
COc1ccc(S(=O)(=O)c2nnn(-c3ccc(C(C)C)cc3)c2C)cc1	-	-	9.2µM	-	-	-	-	-	5.17µM
CCC(=O)O[C@@]1(C(=O)CCl)[C@@H](C)C[C@@H]2[C@H]3CCC4=CC(=O)C=C[C@@]4(C)[C@]3(F)[C@@H](O)C[C@@]21C	.	.	.	-	.	.	.	.	.
COc1ccc(/C=C2\SC(=O)N(CCCC(=O)Nc3cc(Cl)ccc3C(=O)O)C2=O)cc1	-	-	0.731µM	-	-	-	12µM	-	1.46µM
COc1ccccc1NS(=O)(=O)c1cc(NC(=O)CCC(=O)c2cccs2)ccc1Cl	-	-	8.2µM	-	-	-	-	-	?
Cc1ccc(-c2csc3ncnc(N4CCN(S(=O)(=O)c5ccc(C#N)cc5)CC4)c23)cc1	-	-	.	-	.	.	.	.	.
C=CCn1c(O)c(N=NC(=S)Nc2ccccc2F)c2cc(S(=O)(=O)N3CCOCC3)ccc21	-	?	5.8µM	-	?	-	-	-	.
COc1cccc(CN(C)C(=O)c2cccc(S(=O)(=O)N3CCN(c4ccccc4)CC3)c2)c1OC	-	?	7.31µM	-	?	?	-	?	0.116µM
COC(=O)CSc1nn(-c2ccc(F)cc2)c(=S)s1	-	-	-	-	-	-	.	.	.
O=C(NCc1ccc2c(c1)OCO2)c1ccc2c(=O)n(C3CCCC3)c(=O)[nH]c2c1	-	?	8.2µM	?	?	?	-	-	0.23µM
Cc1cc2cc(CN(Cc3ccco3)S(=O)(=O)c3c(C)ccc4nsnc34)c(=O)[nH]c2cc1C	-	-	2.3µM	?	-	?	?	-	3.3µM
